# Screening data (PubChem BioAssay)
# Only some compounds are listed: those with a hit (about 3.4% of all), similar ones and a draw of the others.
# GPR151 activ – human GPR151 activation; Q8TDV0; PathHunter beta-arrestin GPR151 cells, luminescence; activation, % at 11.2 µM; hit rate 1% among 650,000; in the data active means activation above about 4.9%
# Target sequence (Q8TDV0 whole entry, looked up): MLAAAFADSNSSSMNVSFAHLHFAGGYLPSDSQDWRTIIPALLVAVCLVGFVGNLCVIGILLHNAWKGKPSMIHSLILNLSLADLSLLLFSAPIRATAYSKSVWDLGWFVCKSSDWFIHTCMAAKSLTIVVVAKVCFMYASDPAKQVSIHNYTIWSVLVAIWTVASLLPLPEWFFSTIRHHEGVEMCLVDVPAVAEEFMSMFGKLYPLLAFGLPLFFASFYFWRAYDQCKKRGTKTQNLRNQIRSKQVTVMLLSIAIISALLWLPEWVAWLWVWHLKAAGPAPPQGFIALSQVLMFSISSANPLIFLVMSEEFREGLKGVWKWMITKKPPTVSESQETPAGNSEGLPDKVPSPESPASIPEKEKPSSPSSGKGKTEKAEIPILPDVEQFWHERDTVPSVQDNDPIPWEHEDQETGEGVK
# MITF primary – inhibitors of human MITF; O75030; AlphaScreen MITF homodimerization, bead proximity signal; inhibition, % at 2.6 µM; hit rate 0.91% among 650,000; AID 1259374; in the data active means inhibition above about 50%
# TEAD-YAP block – TEAD-YAP interaction inhibition; HEK-TIYL cells, TEAD-Gal4/YAP UAS-luciferase luminescence; inhibition, % at 9.12 µM; hit rate 1.4% among 640,000; AID 1259422; in the data active means inhibition above about 32%
# FBW7 activator – activators of human E3 ligase FBW7; AlphaScreen FBW7–phospho-cyclin E peptide binding, activator screen; normalized activity (activation), % at 26.1 µM; hit rate 0.13% among 650,000; in the data active means normalized activity above about 1.9%;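 further: purified mutant Fbw7 with reduced substrate affinity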
# GPR151 confirm – human GPR151 activation, confirmation screen. shares compounds with GPR151 activ. GPR151 PathHunter beta-arrestin cells, luminescence, 90 min; % of EA-reagent control over plate median. activation, % at 11.2 µM. 6,700 tested, under 10 active. AID 1508609;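 active means mean percent activation across replicates above the confirmation screen cutoff of 4.91%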
# GPR119 ag – counter-screen for GPR151 activators: effect on human GPR119; shares compounds with GPR151 activ; GPR119 PathHunter beta-arrestin cells, luminescence, 90 min; 0 = compound-well median, 100 = enzyme-acceptor control; activation, % at 11.2 µM; hit rate 0.3% among 6,700;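 active means mean percent activation in the counterscreen above 29.09%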;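 further: counterscreen on off-target GPR119 to flag nonselective hits from the GPR151 activator screen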
# Hits are given with their value; – = inactive; · = not tested or not shown; ! = not active in a repeat.
SMILES,GPR151 activ,MITF primary,TEAD-YAP block,FBW7 activator,GPR151 confirm,GPR119 ag
O=C(CC12CC3CC(CC(Br)(C3)C1)C2)Nc1nccs1,–,–,–,–,·,·
Cc1nc(C)n(-c2ccc(Nc3cc(-c4cnn(C)c4)ccn3)cc2)n1,–,–,–,–,·,·
COC(=O)c1ccc(C)c(NS(=O)(=O)c2ccc(C)c([N+](=O)[O-])c2)c1,–,–,–,–,·,·
CCOc1ccc(C(=O)Nc2nnc(S(=O)(=O)N3CCCCC3)s2)cc1,5.0,–,–,–,–,–
C=CCn1c(=O)c2c(nc3n2CCCN3c2ccc(CC)cc2)n(C)c1=O,7.4,–,–,–,–,–
COc1ccc(/C=N/NC(=O)CCC(=O)Nc2ccc(Cl)cc2C)cc1,5.3,–,–,–,–,–
Clc1ccc2c(c1)CCc1cccnc1C2=C1CCNCC1,7.8!,–,–,–,–,–
CSc1nnc(NC(=O)c2c(Cl)cccc2Cl)s1,–,–,–,–,·,·
COCc1ccc(CN2CCCC(CNS(=O)(=O)c3ccc(OC)cc3)C2)o1 (stereo unspecified),4.9,–,–,–,–,–
COc1ccc2c(c1)c(CC(=O)Nc1ccc(NC(C)=O)cc1)c(C)n2C(=O)c1ccc(Cl)cc1,6.2,–,·,·,–,–
O=C(Nc1ccc(-c2nc3ccccc3o2)cc1)c1cc([N+](=O)[O-])ccc1Cl,–,–,–,–,·,·
COc1ccc(C)cc1NC(=O)C(C)c1ccccc1 (stereo unspecified),–,–,–,–,·,·
CCCCN(S(C)(=O)=O)S(=O)(=O)c1ccc(OC)cc1,–,–,–,–,·,·
Nc1cc(=O)[nH]c(SCC(=O)c2ccccc2Br)n1,–,–,–,–,·,·
COc1cc([N+](=O)[O-])c(N2CCOCC2)c([N+](=O)[O-])c1OC,5.4,–,–,–,–,–
CC(C)(C)C(COc1ccccc1)N=C1NC(=S)N(Cc2ccccc2)C1(C)C (stereo unspecified),–,–,–,–,·,·
COc1ccc(/C=C/C(=O)c2cccs2)cc1[N+](=O)[O-],–,–,–,–,·,·
CCc1nc2ccccc2c(NC(=O)CN2CCC(C)CC2)c1C,5.3,–,–,–,–,–
CCCC(c1nnnn1CCOC)N(CCCO)Cc1cc2ccc(C)cc2[nH]c1=O (stereo unspecified),–,–,–,–,·,·
FC(F)(F)c1ncn(-c2ccc(Nc3nccc(-c4cncc(N5CCOCC5)c4)n3)cc2)n1,–,–,–,–,·,·
O=c1c2ccccc2ncn1CCCOc1ccccc1[N+](=O)[O-],4.9,–,–,–,–,–
CCc1cccc(NC(=O)NCCNc2cc(-n3ccnc3C)nc(C)n2)c1,–,–,–,–,·,·
CC(=O)c1cc(F)c(N2CCN(C(=O)c3cc(F)c(F)cc3[N+](=O)[O-])CC2)cc1C,5.3,–,–,–,–,–
CC(N)(Cc1ccc(O)cc1)C(=O)O (stereo unspecified),5.2!,–,–,–,–,–
Cc1ccc(NC2c3nccnc3C(=O)N2c2ccc(Br)cn2)cc1C (stereo unspecified),–,–,–,–,·,·
SMILES,GPR151 activ,MITF primary,TEAD-YAP block,FBW7 activator,GPR151 confirm,GPR119 ag
CCC(=O)N=c1sc2cc(F)cc(F)c2n1C,8.1,–,–,–,–,–
CCOC(=O)C1(CCc2ccccc2)CCN(C(=O)CSc2ncccn2)CC1,5.6,–,–,–,–,–
CCc1cc2c(SCC(=O)c3cccs3)ncnc2s1,5.1,–,–,–,–,–
COc1ccc(S(=O)(=O)N(CC(=O)NCc2cccnc2)C2CCCCC2)cc1OC,5.2,–,–,–,–,–
Cn1cc(CC(=O)NCCN2CCN(Cc3ccccc3)CC2)c2ccccc21,5.2,–,–,–,–,–
Cc1ccc(Oc2ccc(NC(=O)c3ccc(N4C(=O)c5ccccc5C4=O)cc3)cc2)cc1,–,–,–,–,·,·
O=C(/C=C/c1ccco1)NCCCNC(=O)/C=C/c1ccco1,–,–,–,–,·,·
